Targets include SMC2; SMAD4; SMC5; SLMAP.
What all share (assay): pooled miR-30 sensor sort-seq; sequence = guide strand
What all share (conditions): shRNA
Note: reference of the scale not given here.

TTTGATTCTCAGTTCATCCTGA came in with a sensor-assay potency score (higher = more potent) in the assay with SMC2 of 0.766.
With TTTGAATTGAATGTCCTTCAGT, the sensor-assay potency score (higher = more potent) with SMAD4 is -0.388.
The sequence TTGAGTTCTTGAAACTTGGTTA came in with a sensor-assay potency score (higher = more potent) in the assay with SMC2 of 0.137.
Turning to TTCTGGTTTATATTCAACCAAG, the sensor-assay potency score (higher = more potent) in the assay with SMC2 is -1.67.
TTATCTTTCATATTGATCGTGA had a sensor-assay potency score (higher = more potent) with SMC5 of 0.464.
For the sequence TTCTGCAATAATCTCTGTCTAT, the sensor-assay potency score (higher = more potent) in the assay with SMC5 was -1.01.
In the case of TTAACTTTGAGAACTTCTCTGC, the sensor-assay potency score (higher = more potent) in the assay with SMAD4 worked out at 0.783.
For the sequence TCAACTTCTCTAGTTCACCTTG, in the assay with SLMAP, the sensor-assay potency score (higher = more potent) was 0.0522.
In the assay with SMC2, TTGCATTGTTGAACATACCTTC yielded a sensor-assay potency score (higher = more potent) of 0.529.
Regarding TTACTTGTTGGTGTATTCGTAA, the sensor-assay potency score (higher = more potent) in the assay with SMAD4 is -0.078.
In the assay with SMAD4, TAACTCTGTACAAAGACCGCGT came in with a sensor-assay potency score (higher = more potent) of 0.679.
With TACATTCCAACTGCACACCTTT, the sensor-assay potency score (higher = more potent) in the assay with SMAD4 was -0.752.
Regarding TTGTTTATTCTTTAATTCCTGT, the sensor-assay potency score (higher = more potent) in the assay with SMC2 is -0.411.
On to TTCCAGGTGATACAACTCGTTC, for which the sensor-assay potency score (higher = more potent) with SMAD4 was -1.63.
Regarding TAATTCTTCTTGTTGCTTGTGA, the sensor-assay potency score (higher = more potent) with SMC2 amounted to 0.551.
Sequence TTCTATTCCAGTTCTTCTCTGG showed a sensor-assay potency score (higher = more potent) with SMC2 of 0.3.
With TAAATCTAAATGTCGCTTCCGT, the sensor-assay potency score (higher = more potent) with SMC5 is 0.849.
Take TACTTTGGTATCTTCAGCCAGC: in the assay with SMC2, the sensor-assay potency score (higher = more potent) is -0.418.
As for TAAGAGTCTATCTTCATCTATT, the sensor-assay potency score (higher = more potent) with SLMAP was -0.538.
TTCATCTCTAGTACTTGTGATT: the sensor-assay potency score (higher = more potent) in the assay with SLMAP was -0.717.
With TTACAATACATTATTAACTTAC, in the assay with SMAD4, the sensor-assay potency score (higher = more potent) is -0.987.
The sequence TTGATTTCATCAACTACTCTGA displayed a sensor-assay potency score (higher = more potent) with SMC5 of 0.124.
With TTCTAGAGCTTCTTGATCCTTC, the sensor-assay potency score (higher = more potent) in the assay with SMC2 was determined as 0.175.
In the case of TTCTCTTTTTGTATATTCCTGA, the sensor-assay potency score (higher = more potent) with SMC5 is -0.0732.
For TTGTATTTTGTAGTCCACCATC, the sensor-assay potency score (higher = more potent) with SMAD4 was -1.39.
TTGAAGATAAAACTTGCCCGTC: in the assay with SLMAP, the sensor-assay potency score (higher = more potent) came to 0.116.
In the assay with SMC2, TTCATTTACAGCTTCAAGCTGT displayed a sensor-assay potency score (higher = more potent) of 0.444.
On to TTAGGTAGAGTGACGCTGCTTT, for which the sensor-assay potency score (higher = more potent) with SMAD4 is 0.626.
Consider TTCTTAGCAACCAACCTTGTGC, for which the sensor-assay potency score (higher = more potent) with SMAD4 is -0.338.
Turning to ATACTCTTTCTGCACATCCTTT, in the assay with SLMAP, the sensor-assay potency score (higher = more potent) was -0.952.
